Assay outcomes (PubChem BioAssay)
Most compounds without a hit are left out; they make up all but 2.4% or so of the library.
M1 PAM – potentiates human M1 receptor response to acetylcholine; CHO-K1 hM1, Fluo-8 calcium fluorescence, ACh EC20; 0% = ACh EC20, 100% = maximal ACh; activation, % at 3 µM; 360,000 compounds, 0.088% hits; AID 588819; in the data active = activation above about 19%, passing the limit was not always enough
Target sequence (P11229 whole entry, looked up): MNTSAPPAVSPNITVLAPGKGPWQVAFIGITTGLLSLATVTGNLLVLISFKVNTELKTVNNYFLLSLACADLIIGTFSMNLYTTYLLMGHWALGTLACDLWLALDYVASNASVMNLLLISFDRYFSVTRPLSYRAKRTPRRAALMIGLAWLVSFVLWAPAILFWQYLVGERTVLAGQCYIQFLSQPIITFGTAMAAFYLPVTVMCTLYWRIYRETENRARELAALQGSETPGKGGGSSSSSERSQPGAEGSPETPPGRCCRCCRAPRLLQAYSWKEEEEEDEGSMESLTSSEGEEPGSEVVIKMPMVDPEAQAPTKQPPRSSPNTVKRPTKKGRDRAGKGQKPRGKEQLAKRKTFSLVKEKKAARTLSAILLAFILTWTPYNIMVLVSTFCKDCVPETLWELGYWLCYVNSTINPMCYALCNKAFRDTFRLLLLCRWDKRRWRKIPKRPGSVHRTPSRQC
CHRM1 antagonist – blocks human M1 muscarinic receptor; P11229; CHO-K1 hM1, Fluo-8 calcium fluorescence, ACh EC80 antagonist; inhibition, % at 3 µM; 360,000 compounds, 1.3% hits; AID 588852;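 active = percent inhibition above its own plate's cutoff, namely the mean of that plate's compound wells plus 3 SD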;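 also: peak over basal fluorescence ratio during 140 s after agonist addition; 0% = ACh EC80 plus DMSO and 100% = DMSO alone without agonist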
CHO-K1 Ca antag – M1 antagonist counterscreen hit in parental CHO-K1 cells | ATP-induced calcium, Fluo-8 fluorescence | inhibition, % at 3 µM | 360,000 compounds, 0.6% hits | AID 602250;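 active = inhibition above a per-plate cutoff, the plate's mean sample inhibition plus 3 SD, cut at about 24% in these data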;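 also: 0% = DMSO plus EC80 ATP and 100% = DMSO alone without ATP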
CHO-K1 Ca PAM – nonselective activator or artifact in parental CHO-K1 calcium assay; AID 602247; 360,000 compounds, 0.02% hits; ATP EC20, Fluo-8 calcium fluorescence; 0% at ATP EC20, 100% at ATP max; activation, % at 3 µM;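 active = activation above the run cutoff, the mean activation of all test compounds plus 3 SD, cut at about 40% in these data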;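 also: peak over basal fluorescence ratio in a 140 s read after ATP addition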
M1 ag parental – nonselective activator or artifact in parental CHO-K1 cells | AID 602248 | 360,000 compounds, 0.48% hits | activation, % at 3 µM | Fluo-8 calcium fluorescence; scaled to maximal ATP response, vehicle zero; in the data active = activation above about 15%;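 also: untransfected CHO-K1 host cells lacking M1 receptor as counterscreen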
CHRM1 agonist – agonists of human M1 muscarinic receptor; AID 588814; activation, % at 3 µM; 360,000 compounds, 0.33% hits; CHO-K1 hM1, Fluo-8 calcium fluorescence, agonist mode; 0% DMSO, 100% acetylcholine EC100; P11229;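 active = activation above the run's mean compound activation plus 3 SD, cut at about 16% in these data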;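 also: peak over basal fluorescence ratio within a 140 s kinetic read after compound addition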
Active calls of the source: *; x = no result shown.

SMILES | M1 PAM | CHRM1 antagonist | CHO-K1 Ca antag | CHO-K1 Ca PAM | M1 ag parental | CHRM1 agonist
CCOc1ccc(C(=O)NCC(=O)N2CCN(C/C=C/c3ccccc3)CC2)cc1OCC | -14 | 30* | -7 | 9 | 1 | 27*
CC[C@]12c3[nH]c4ccc(Cl)cc4c3CCN1C(=O)[C@@H](CC(=O)NCc1ccc(OC)c(OC)c1)C[C@@H]2C(=O)N1CCN(C(=O)c2ccco2)CC1 | 5 | -12 | 5 | 10 | 1 | -11
Cn1c(CSCc2ccc(F)cc2)nnc1SCC(=O)Nc1nccs1 | 1 | 6 | 26* | 9 | 5 | 0
COc1ccc(C(C(=O)NC2CCCC2)N(C(=O)c2ccoc2C)c2ccccc2)cc1 (stereo unspecified) | -2 | -10 | -7 | 1 | 2 | -8
COc1ccc(C(=O)N2c3ccc(F)cc3CCC2C)cc1OC (stereo unspecified) | -4 | 7 | 16 | -6 | 0 | -5
CC1CCN(CCOCCOc2ccc(Br)cc2Cl)CC1 | -23 | 45* | 5 | 10 | 3 | -8
COCC(=O)Nc1ccc2c(c1)[C@@H]1C[C@H](CC(=O)OC)O[C@H](CO)[C@@H]1O2 | 4 | -8 | -11 | 17 | 1 | -3
CCCCN(C(=O)c1nn(C)c(=O)c2ccccc12)c1c(N)n(CC(C)C)c(=O)[nH]c1=O | 10 | -11 | -21 | 11 | 1 | -3
Cc1ccc(N2CC(O)(c3cccs3)[N+]3=C2CCCC3)cc1 (stereo unspecified) | -22 | 40* | -13 | -9 | 0 | -8
CCOC(=O)[C@]12CCC=C1N(Cc1cccc3ccccc13)C(=O)[C@H](CC(=O)NCC13CC4CC(CC(C4)C1)C3)C2 | x | x | -28 | 4 | 1 | x
Cc1csc(NC(=O)CSc2ccc([N+](=O)[O-])cn2)n1 | 7 | -2 | -3 | 18 | 16* | -4
C[C@@]12C(=O)Nc3cc(Cl)ccc3C(=O)N1[C@H]1c3ccccc3OC[C@@H]1[C@@H]2c1ccccc1 | -24 | 33* | 3 | -14 | 0 | -4
CCOc1cc2[nH]c(=O)n(Cc3ccccc3)c(=O)c2cc1OCC | -1 | 9 | 26* | -8 | 0 | -4
CC(=O)C[C@@H](O)CC(=O)[C@H]1OC(=O)[C@H](C)CCCCc2ccccc21 | 11 | -9 | -17 | 22 | 2 | 8
CSc1nc(C)c(C(=O)C[n+]2ccccc2C)cc1C#N | -19 | 40* | -14 | 11 | 0 | -6
Cc1cc(N2C(=O)C3C4C=CC(C4)C3C2=O)ccc1NC(=O)c1cccs1 (stereo unspecified) | 3 | -7 | 47* | -13 | -1 | -7
CC(C)CNc1ncnc2c1ncn2[C@H]1CN(Cc2ccc(-c3ccccc3)cc2)C[C@@H](CO)O1 | -9 | 28* | 10 | -9 | 11 | 3
COc1ccc2oc(C(=O)NCC3CCCO3)c(C)c2c1 (stereo unspecified) | 4 | -2 | -4 | -13 | 1 | -2
C[N+]1(CC#CC(O)(c2ccccc2)c2ccccc2)CCCC1 | -26 | 100* | -5 | 24 | 2 | -11
COc1cc(C(=O)Oc2cccc(Nc3ncnc4ccccc34)c2)cc(OC)c1OC | -20 | 41* | 11 | -3 | 11 | 0
CCC(C)c1c(O)nc(SCC(=O)N2CCOCC2)[nH]c1=O (stereo unspecified) | 25* | -21 | -25 | 12 | 0 | 3
CCn1c(COc2cccc(C)c2C)nnc1SCC(=O)Nc1cc(C)on1 | 12 | -1 | 2 | 7 | 18* | -5
COc1cccc(NS(=O)(=O)c2ccc(-n3cccn3)cc2)c1 | -18 | 44* | 12 | 0 | 16* | 4
CCn1c(SCC(=O)Nc2ccc(OC)cc2OC)nc2nc3c(cc2c1=O)COC(C)(C)C3 | 0 | 2 | -1 | 1 | 2 | -5
Cn1c(N)c(C(=O)CSc2n[nH]c(N)n2)c(=O)n(C)c1=O | 7 | -6 | -4 | -10 | 1 | 1
SMILES | M1 PAM | CHRM1 antagonist | CHO-K1 Ca antag | CHO-K1 Ca PAM | M1 ag parental | CHRM1 agonist
COc1ccc(OCC(=O)Nc2nccs2)cc1 | 6 | -4 | -5 | 13 | 17* | -4
CCC(=O)c1ccc(OCC(=O)Nc2nc(C)cs2)cc1 | 4 | -10 | -5 | 7 | 2 | 1
CCC(C)N1CCN(S(=O)(=O)c2ccc3ccccc3c2)CC1 (stereo unspecified) | 2 | -3 | 3 | 8 | -1 | -8
Cc1ccc(NC(=O)CSc2nnc(CNC(=O)c3c(F)cccc3Cl)o2)cc1 | -5 | 9 | 26* | -6 | 0 | -4
Cc1nc2ccc(NS(=O)(=O)c3ccc(F)cc3F)cc2s1 | -7 | 8 | -5 | 3 | 10 | 1
O=C(OCC(=O)N1CCCC1)c1ccc(S(=O)(=O)Nc2ccccc2)cc1 | -4 | 10 | -10 | 0 | 2 | -8
COCCN(C(=O)c1ccc(COc2ccccc2)o1)c1c(N)n(CC(C)C)c(=O)[nH]c1=O | 11 | -5 | -10 | 5 | 0 | -4
CCOc1ccc(NC(=O)COc2ccc(C(=O)NCCc3ccccc3)cc2)cc1 | 1 | -1 | 29* | -12 | 1 | -2
COc1cccc(-n2cnnc2SCC(=O)NC2CC2)c1 | 9 | -12 | -3 | 7 | 0 | -5
CCCCn1c(SCC(=O)NNC(=O)c2ccccc2)n[nH]c1=O | 7 | -7 | -6 | -20 | 0 | -4
CC(CCc1ccc(O)cc1)NC(c1ccccc1)c1ccc(Cl)cc1 (stereo unspecified) | 1 | -15 | -4 | 1 | 0 | -10
COc1cc(C(=O)OCC(=O)Nc2sccc2C(N)=O)cc(OC)c1OC | -10 | 33 | -2 | 13 | 8 | 0
CCOC(=O)/C(=C/C=C1\Sc2cc(C)c(C)cc2N1CC)C(C)=O | -16 | 33* | 20 | -20 | 22* | 51*
COc1ccc(NS(=O)(=O)c2cccc(C(=O)N3CCCC3)c2)cc1 | 10 | 2 | 7 | -17 | 0 | -1
COc1ccc(-n2nnc3c(=O)n(CC(=O)N4CCCc5ccccc54)cnc32)cc1 | -2 | 1 | 12 | 3 | 0 | -1
O=C(CN1C(=O)COc2ccccc21)c1ccc(Cl)cc1 | -9 | 28 | 30* | -8 | 0 | -3
COc1ccc(CC(=O)NC(=S)Nc2ccc(S(N)(=O)=O)cc2)cc1 | -1 | 0 | -4 | 7 | 14 | 30*
O=[N+]([O-])c1ccc(N2CCN(c3ccc([N+](=O)[O-])cc3CO)CC2)c(CO)c1 | -16 | 13 | 8 | -26 | 18* | 2
Cn1c(=O)c2c(nc(Oc3ccccc3Br)n2C)n(C)c1=O | 7 | -18 | -9 | 3 | 1 | -1
CC[N+](C)(CC)CCC/C(=N/O)C(O)(c1ccccc1)c1ccccc1 | -20 | 64* | -5 | 14 | 1 | -3
